Assay outcomes as filed in PubChem.
TDP1 cell CPT: DT40-hTDP1 cell growth loss with CPT. chicken DT40 Tdp1-/-;hTDP1 cells + 20 nM CPT, ATP luminescence, 48 h. Potency, µM (highest dose often 46.2 µM), most hits filed as inhibitors. 12% of 420,000 active. AID 686979; also: nearly all actives have a fitted effect of over 55% in size
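Chicken DT40 Tdp1-/- cells complemented with human TDP1, 400 cells/well, exposed to compounds plus 20 nM camptothecin for at least 48 h at 37 C; viability read as ATP content by CellTiter-Glo luminescence.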
TDP1 cell noCPT: qHTS for Inhibitors of human tyrosyl-DNA phosphodiesterase 1 (TDP1): qHTS in cells in absence of CPT; DT40 Tdp1-/- hTDP1 cells, no CPT, ATP luminescence, 48 h; Potency, µM (titrated, usually from 46.2 µM), most hits filed as inhibitors; 15% of 420,000 active; AID 686978, 2013; also: nearly all actives have a fitted effect of over 55% in size
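Compound effects on proliferation are scored in DT40 Tdp1-/-;hTDP1 cells in the absence of CPT. ATP levels (CellTiter-Glo luminescence) are recorded after a ≥48 hr, 37 °C incubation.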
IL1B secr inh: inhibitors of inflammasome signaling (IL-1 beta secretion); THP-1 LPS/ATP IL-1B secretion, AlphaLISA, 16 h; hits give low values; activity change, % at 57.5 µM; 4.7% of 360,000 active; in the data active = activity change below about -50%; inconclusive = mostly about -30% to -49%
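Secreted IL-1B measured by AlphaLISA bead assay after 16 h compound exposure of THP-1 cells; compounds (final up to 57.5 uM) added 1 h before LPS (250 ng/mL) and ATP (1.25 mM) stimulation; lower signal means less secretion.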
HT1080-NT tox: kills 2HG-producing HT-1080-NT fibrosarcoma cells; HT-1080-NT fibrosarcoma viability, CellTiter-Glo ATP luminescence, 48 h; Potency, µM (highest dose often 46.1 µM), hits mostly cytotoxic; 1.6% of 360,000 active; AID 686970;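 also: NT is the 2HG producing partner of a matched IDH1 knockdown line; nearly all actives have a fitted effect of over 55% in size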
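Toxicity toward the 2HG-producing NT line was scored as %Activity, normalised to DMSO and no-cell wells, from CellTiter-Glo luminescence after 48 hours' treatment.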
HT1080 IDH1KD tx: kills HT-1080 cells with IDH1 knockdown; 2% of 360,000 active; HT-1080 IDH1 knockdown viability, ATP luminescence, 48 h; Potency, µM (top dose mostly 46.1 µM), most hits filed as cytotoxic; AID 686971
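HT-1080-IDH1KD cells (IDH1 knocked down), 750/well in RPMI with 5% FBS, treated with compound 48 h at 37 degrees C. Viability by CellTiter-Glo luminescence, normalised to DMSO and no-cell wells; concentration-response curves classed.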
Of the large screens only hits and unclear results are named; the others gave an inactive call. This is a sample that favours compounds with a hit; in the whole collection about 19% have one here. Unless noted, calls follow the shape of the dose curve; as a rule, active = well fitted curve in the direction sought with a large enough effect; inconclusive = small, poorly fitted or top-dose-only effect, or another doubt; inactive = no such curve, though single readings can be large; an effect the other way counts as inactive or inconclusive.

O=C(COC(=O)c1ccc[nH]c1=O)Nc1ccc(N2CCCCC2)cc1	none
CCc1cccc(C)c1NC(=O)CN1CCCN(Cc2ccc(C)cc2)S1(=O)=O	TDP1 cell CPT 16µM, TDP1 cell noCPT 10µM (no result: IL1B secr inh, HT1080-NT tox, HT1080 IDH1KD tx)
CCc1c(C)sc2c1CCN(Cc1ccccc1C#N)C2c1ccccc1 (stereo not drawn)	TDP1 cell CPT 9.2µM, TDP1 cell noCPT inconclusive (no result: IL1B secr inh, HT1080-NT tox, HT1080 IDH1KD tx)
CCOC(=O)c1c(C)nn(-c2ccc(NC(=O)c3c(C)noc3C)cc2)c1C	TDP1 cell CPT inconclusive, TDP1 cell noCPT inconclusive
COc1ccc(-c2cn(-c3ccc(Br)cc3)c3[n+]2CCS3)cc1	TDP1 cell CPT 8.2µM, TDP1 cell noCPT 6.5µM, IL1B secr inh -76
CCN(CC)C(=O)c1sc(NC(=O)C(C)C)c(C#N)c1C	none
FC(F)(F)c1cc(CO[C@H]2CCCN[C@H]2c2ccccc2)cc(C(F)(F)F)c1	TDP1 cell CPT 11µM, TDP1 cell noCPT 13µM (no result: IL1B secr inh, HT1080-NT tox, HT1080 IDH1KD tx)
CCCCN(C(=O)c1ccc(Br)o1)C1CCS(=O)(=O)C1 (stereo not drawn)	none
C/C(=C(\CCO)SS/C(CCO)=C(\C)N(C=O)Cc1cnc(C)nc1N)N(C=O)Cc1cnc(C)nc1N	none (no result: IL1B secr inh, HT1080-NT tox, HT1080 IDH1KD tx)
CCOC(=O)c1oc2ccccc2c1NC(=O)CCl	TDP1 cell CPT 10µM, TDP1 cell noCPT 7.3µM, IL1B secr inh inconclusive, HT1080 IDH1KD tx inconclusive
N#Cc1cccc(NC(=O)Cn2cnc(S(=O)(=O)N3CCCCC3)c2)c1	none
CCOc1cc(C#N)ccc1OCC(=O)N1CCN(C(=O)c2cccs2)CC1	none
CCOC(=O)c1oc2ccccc2c1NC(=O)c1ccc2c(c1)OCO2	none
O=S(=O)(c1ccsc1)N1CC=C(c2ccccc2)CC1	TDP1 cell CPT inconclusive, TDP1 cell noCPT inconclusive
CCOC(=O)C1=C(Nc2ccc(OC)cc2)C(N)=NC1=N	TDP1 cell CPT 3.66µM, TDP1 cell noCPT 1.3µM, HT1080-NT tox 2.31µM, HT1080 IDH1KD tx 5.17µM
CC1CCCCN1C(=O)COC(=O)c1ccc(S(C)(=O)=O)c([N+](=O)[O-])c1 (stereo not drawn)	TDP1 cell CPT 2.2µM, TDP1 cell noCPT 3.2µM (no result: IL1B secr inh, HT1080-NT tox, HT1080 IDH1KD tx)
O=c1c2ccccc2nc2n1C(CBr)CN2 (stereo not drawn)	HT1080-NT tox inconclusive
COC(=O)[C@]12CCCCC=C1N(Cc1ccc3c(c1)OCO3)C(=O)[C@H](CC(=O)N1CCC(c3ccccc3)CC1)C2	TDP1 cell CPT inconclusive, TDP1 cell noCPT 18µM
COc1ccc(CNC(=O)Nc2cccs2)cc1OC	none
CN(c1ccccc1)S(=O)(=O)c1ccc(C(=O)Nc2nnc(-c3ccco3)o2)cc1	TDP1 cell CPT 15µM, TDP1 cell noCPT 21µM, HT1080 IDH1KD tx inconclusive
COc1ccc2cc(C=NS(=O)(=O)c3ccc(C)cc3)n(C)c2c1	none
O=C(NCCCN1CCOCC1)c1ccc2c(c1)N(Cc1ccccc1)CCS2	TDP1 cell CPT inconclusive, TDP1 cell noCPT 23µM, IL1B secr inh inconclusive
CCOc1ccc(CN2CCN(C(=O)c3cccc(F)c3)CC2)cc1	IL1B secr inh -60, HT1080-NT tox inconclusive
Cc1ccc(C(=O)O)cc1-c1ccc(C=C2C(=O)c3ccccc3C2=O)o1	none
O=c1c(-c2cc3ccccc3[nH]2)nc2ccccc2n1C(CCc1ccccc1)c1nc2ccccc2[nH]1 (stereo not drawn)	TDP1 cell CPT inconclusive, TDP1 cell noCPT 18µM, HT1080-NT tox inconclusive, HT1080 IDH1KD tx inconclusive
CN1/C(=C\C(=O)Nc2ccc(Br)cc2)C(C)(C)c2ccccc21	TDP1 cell CPT inconclusive
Cc1cc(C)c(S(=O)(=O)N2CCOC2CNC(=O)C(=O)NCCc2c[nH]c3ccccc23)c(C)c1 (stereo not drawn)	TDP1 cell CPT 25.9µM, TDP1 cell noCPT 18.4µM
O=C(NNc1ncc(C(F)(F)F)cc1Cl)c1c(Cl)cccc1Cl	TDP1 cell CPT 4.1µM, TDP1 cell noCPT 4.1µM, HT1080-NT tox inconclusive, HT1080 IDH1KD tx 7.3µM
CCOC(=O)C1CCCN(C(=S)Nc2ccc(S(=O)(=O)N3CCOCC3)cc2)C1 (stereo not drawn)	TDP1 cell CPT inconclusive, TDP1 cell noCPT 16µM
Cc1ccc(-n2c(=O)c3oc4ccccc4c3n(CC(=O)Nc3ccccc3)c2=O)cc1C	none (no result: IL1B secr inh, HT1080-NT tox, HT1080 IDH1KD tx)
COc1cc(C(=O)NCC(c2cccs2)N2CCOCC2)ccc1OCc1ccccc1 (stereo not drawn)	TDP1 cell CPT inconclusive, TDP1 cell noCPT inconclusive
O=c1c(Cl)c(N2CCN(c3ccccc3)CC2)cnn1C12CC3CC(CC(C3)C1)C2	TDP1 cell CPT 26µM, TDP1 cell noCPT 23µM, HT1080-NT tox inconclusive, HT1080 IDH1KD tx inconclusive
